Some structures have more than one record in an assay (separate samples or runs), and their calls can disagree. Activity calls are given as the source filed them. Rule for the calls: active = hit-call score of the fitted dose curve at least 0.9, where 1 is the maximum; inactive = score below 0.9.
assay: CCTE_Shafer_MEA_dev_per_burst_interspike_interval: CCTE's Neural Network Formation Assay for Burst Interspike Interval, Shafer Lab (AID 2284044);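 note: mean spike spacing inside bursts as AUC over recordings on days 5 7 9 12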;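 for AC50: potency for a decrease of within-burst interspike interval below DMSO level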
Protocol: CCTE_Shafer_MEA_dev assay is conducted using Axion Biosystems 48 well microelectrode array (MEA) plates and Maestro recording system. Each well of the MEA plate contains a grid of 16 microelectrodes embedded in the culture surface. Electrically active cells, such as neurons, can be cultured over the electrodes, and electrical activity in these cells can be recorded extracellularly. The spontaneous firing of neurons is captured from each electrode on a microsecond timescale providing both temporally and spatially precise data. […] The CCTE_Shafer_MEA_dev assay uses primary cultures of rat cortical neurons. Recordings are made on days post-plating 5, 7, 9 and 12. As these cultures mature over time, neural networks develop functional activity and form cohesive networks in which electrical activity can be highly coordinated. CCTE_Shafer_MEA_dev_per_burst_interspike_interval is 1 of 19 assay components of the CCTE_Shafer_MEA_dev assay. It measures the average time interval between spikes (action potential firings) within a single-electrode burst (temporally-clustered group of spikes) during a recording in a microelectrode array (MEA) using Axion Biosystems Maestro 768 channel amplifier with the AxIS adaptive spike detector. The mean inter-spike interval within bursts is averaged across the actively bursting electrodes to report a well-mean value. To collapse across multiple recordings made on days post-plating 5, 7, 9 and 12, the trapezoidal area-under-the-curve of the component is calculated.Data from the assay component CCTE_Shafer_MEA_dev_per_burst_interspike_interval was analyzed into 1 assay endpoint. This assay endpoint, CCTE_Shafer_MEA_dev_per_burst_interspike_interval, was analyzed in the negative analysis fitting direction relative to DMSO as the negative control and baseline of activity. Using a type of functional reporter, gain or loss-of-signal activity can be used to understand electrical activity.
On the day prior to culture, each well was coated thoroughly with 150 uL of 0.05% polyethyleneimine (PEI, Sigma Cat P3143) in 50 mM HEPES (Sigma Cat H7523) at a pH of 8. The plate was incubated at 37C for one hour. PEI was rinsed out with 500 uL of sterile water three times. Plates were stored at 4C until the day of culture. This culture was plated at a seeding density of 1.5 x 10^5 cells/well on a 48-well MEA plate, prepared as described above. Cells were administered via a 25 uL media/laminin ([…]; Sigma Cat L2020-1MG) drop directly onto the microelectrode array, as adding the cells with the laminin results in better attachment than pre-coating with laminin. After 2 hours, an additional 475 uL of cortical media was added and the cells returned to the incubator. Exposure starts at day 0 of plating and is continued over twelve days of network development until the experiment is terminated. Cells are fed with fresh medium on DIV 5 and 9, following the recordings on those days. The entire volume of media in the well is exchanged and any vehicle or compound treatment is renewed. Complete details are found in OP-NHEERL/ISTD/SBB/TJS/2015-03-r0 (available on request, email shafer.tim@epa.gov). Measurement of the electrical activity is non-invasive, and recordings can be made from the same plate over multiple different days of the culture. In cortical neurons, this allows for the measurement of extracellular action potentials over the period during which networks form in the MEA plate.

| Compound | outcome | AC50 |
| --- | --- | --- |
| CCCCC(CC)COC(=O)c1cc(Br)c(Br)c(Br)c1Br (stereo not given) | inactive |  |
| COC(=O)[C@H]1[C@@H](OC(=O)c2ccccc2)C[C@@H]2CC[C@H]1N2C | inactive |  |
| CC1(C)[C@H](C=C(Cl)Cl)[C@H]1C(=O)OCc1c(F)c(F)cc(F)c1F |  | 13700 nM (active) |
| c1ccc2c(c1)cc1ccc3cccc4ccc2c1c34 | inactive |  |
| CN[C@]1(c2ccccc2Cl)CCCCC1=O | inactive |  |
| CCOP(=O)(OCC)SCSC(C)(C)C | inactive |  |
| CC1(C)[C@@H](C=C(Cl)Cl)[C@@H]1C(=O)O[C@@H](C#N)c1ccc(F)c(Oc2ccccc2)c1 | inactive |  |
| C=CCN1CC[C@]23c4c5ccc(O)c4O[C@H]2C(=O)CC[C@@]3(O)[C@H]1C5 | inactive |  |
| [CH3][Hg][Cl] |  | 322 nM (active) |
| CC1(C)[C@H](C=C(Cl)Cl)[C@@H]1C(=O)O[C@@H](C#N)c1cccc(Oc2ccccc2)c1 |  | 4060 nM (active) |
| CCOP(=S)(OCC)SCS(=O)C(C)(C)C (stereo not given) | inactive |  |
| CC(=O)[O-].[Tl+] | inactive |  |
| CNC(=N[N+](=O)[O-])NCC1CCOC1 (stereo not given) | inactive |  |
| CP(=O)(O)CCC(N)C(=O)O (stereo not given) | inactive |  |
| CN1C(=O)CN=C(c2ccccc2)c2cc(Cl)ccc21 | inactive |  |
| O=C(O)CNCP(=O)(O)O | inactive |  |
| O.O.O.O.O.[Cd+2].[Cd+2].[Cl-].[Cl-].[Cl-].[Cl-] |  | 812 nM (active) |
| CC(C)CCCCCCCOP(=O)(Oc1ccccc1)Oc1ccccc1 | inactive |  |
| CCOP(=O)(Oc1cnc(C(C)(C)C)nc1)OC(C)C (stereo not given) | inactive |  |
| C/C(=C/C=C/[C@@H](C)C(=O)O)[C@H]1CN[C@H](C(=O)O)[C@H]1CC(=O)O | inactive | 1330 nM (active) |

| Compound | outcome | AC50 |
| --- | --- | --- |
| C[n+]1ccc(-c2ccccc2)cc1 | inactive |  |
| Brc1ccc(Oc2ccc(Br)cc2Br)c(Br)c1 | inactive |  |
| CC1(C)[C@H](C(=O)O[C@H](C#N)c2cccc(Oc3ccccc3)c2)[C@@H]1C=C(Br)Br |  | 15000 nM (active) |
| C#CCN(C)[C@H](C)Cc1ccccc1 | inactive |  |
| Cc1ccc(OP(=O)(Oc2ccc(C)cc2)Oc2ccc(C)cc2)cc1 (tested in a mixture with another compound) | inactive |  |
| COP(=O)(OC)SCN1C(=O)c2ccccc2C1=O | inactive |  |
| CC1(C)C(C=C(Cl)Cl)C1C(=O)O[C@H](C#N)c1cccc(Oc2ccccc2)c1 (stereo not given in full) |  | 2890 nM (active) |
| CCC[CH2][Sn]([CH2]CCC)([CH2]CCC)[O][Sn]([CH2]CCC)([CH2]CCC)[CH2]CCC |  | 76.8 nM (active) |
| CCC1(c2ccccc2)C(=O)NC(=O)NC1=O | inactive |  |
| CC(=O)[O-].CC(=O)[O-].O.O.O.[Pb+2] | inactive |  |
| [CH3][Sn]([CH3])[CH3] |  | 2330 nM (active) |
| [Cd+2].[Cl-].[Cl-] |  | 630 nM (active) |
| CCOP(=O)(OCC)OC(Cl)C(Cl)(Cl)Cl (stereo not given) |  | 3480 nM (active) |
| Brc1ccc(Oc2cc(Br)c(Br)cc2Br)c(Br)c1 | inactive |  |
| C[n+]1ccc(-c2cc[n+](C)cc2)cc1 |  | 2330 nM (active) |
| Cn1nc(C(F)(F)F)c(CS(=O)(=O)C2=NOC(C)(C)C2)c1OC(F)F |  | 26300 nM (active) |
| NCCc1cc(O)c(O)cc1O | inactive |  |
| CCOP(=O)(OCC)SCSCC | inactive |  |
| CC1CCCC1.[C-]#[O+].[C-]#[O+].[C-]#[O+].[Mn] | inactive |  |

Source: PubChem BioAssay (EPA / NIEHS)
